Most compounds without a hit are left out; they make up all but 3.1% or so of the library.
CASP6 VEID inh = caspase-6 (human) enzyme inhibition; P55212; purified caspase-6, Z-VEID-R110 cleavage fluorescence; inhibition, % at 12.5 µM; actives 0.53% (n = 350,000); AID 686996;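 active = mean inhibition across replicates at least about 35%, with every replicate also reaching that limit, limit read from the data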
ERAP1 inh = blocks human ERAP1 aminopeptidase activity | recombinant ERAP1, Leu-AMC fluorescence, 60 min | actives 0.15% (n = 340,000) | Q9NZ08 | inhibition, % at 10.7 µM;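 active = mean replicate inhibition of at least 30%, or all replicates individually reaching that 30% level; inactive = mean below 30% and not every replicate reaching it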
FGF22 binding-1 = FGF22 (human) thermal shift binding. Q9HCT0. actives 1.5% (n = 340,000). recombinant FGF22 thermal shift, SYPRO orange fluorescence; percent of sucrose octasulfate shift, DMSO zero. activity (Tm shift, normalised), % at 9.99 µM;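 active = mean Tm shift, scaled 0 neutral to 100 positive control, at about 1.3% or above, every replicate too, limit read from the data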
Target sequence (Q9HCT0 whole entry, looked up): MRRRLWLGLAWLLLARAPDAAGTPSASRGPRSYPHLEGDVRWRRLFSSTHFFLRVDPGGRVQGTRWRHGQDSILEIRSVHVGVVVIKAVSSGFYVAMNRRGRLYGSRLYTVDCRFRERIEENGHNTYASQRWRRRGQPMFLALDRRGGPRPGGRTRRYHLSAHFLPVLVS
SIRT5 inh = inhibitors of human sirtuin-5 desuccinylase; inhibition, % at 15 µM; actives 1.1% (n = 330,000); Purified SirT5, succinyl-peptide AMC, trypsin-coupled fluorescence; Q9NXA8; in the data active = inhibition above about 15%
FGF22 binding-2 = binders of human FGF22 by thermal shift. AID 720646. shares compounds with FGF22 binding-1. thermal shift activity, °C (ΔTm) at 38 µM. actives 2% (n = 1,000). recombinant FGF22 thermal shift, SYPRO orange fluorescence;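 active = fitted rise in melting shift crosses a set limit at or below the top valid dose tested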
FGF22 TSA DP = binds human FGF22 shifting its melting temperature; shares compounds with FGF22 binding-1; Thermal shift assay, SYPRO orange, melting temperature shift; Tm shift (activity), % at 38 µM; 50 tested, under 10 active; AID 743017;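 active = compounds whose fitted dose curve of melting temperature shift rises past a set threshold within the tested doses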
TSA no protein = compound-only SYPRO artifact for FGF22 binders | shares compounds with FGF22 binding-1 | compound-only SYPRO orange thermal shift counter-screen, no protein | AC50, µM (highest dose often 38 µM) | actives 2% (n = 1,000);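 active = rising signal whose fitted curve reaches the 0.54 level within the top valid dose, showing a melting point, actives reach about 13 µM in these data; inactive = the rest, including activity in the opposite direction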; also: value is where the raw curve crosses a fixed level and not half-maximal
CASP1 counter = caspase-1 (human) inhibition counter-screen; shares compounds with CASP6 VEID inh; purified caspase-1, Z-YVAD-R110 cleavage fluorescence; activity change, negative = inhibition, % at 35 µM; 100 tested, under 10 active;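 active = compounds lowering fluorescence whose fitted half-maximal concentration is no more than twice their top tested dose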
Target sequence (P29466 whole entry, looked up): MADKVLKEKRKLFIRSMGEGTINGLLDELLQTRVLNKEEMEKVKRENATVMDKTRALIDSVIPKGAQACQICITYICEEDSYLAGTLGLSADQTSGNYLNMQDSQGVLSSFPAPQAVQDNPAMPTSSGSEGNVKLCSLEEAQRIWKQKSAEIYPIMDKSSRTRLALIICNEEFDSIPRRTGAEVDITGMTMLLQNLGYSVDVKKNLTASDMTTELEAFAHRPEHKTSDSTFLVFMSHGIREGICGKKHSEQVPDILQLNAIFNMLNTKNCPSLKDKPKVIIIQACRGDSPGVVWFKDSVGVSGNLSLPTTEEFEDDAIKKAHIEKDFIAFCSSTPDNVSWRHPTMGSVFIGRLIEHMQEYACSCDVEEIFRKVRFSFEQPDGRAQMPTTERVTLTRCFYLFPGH
Of the large screens only hits and unclear results are named; the others gave an inactive call (follow-up assays come after a bar, where shown).

C[C@@H]1CN([C@@H](C)CO)C(=O)Cc2cc(NS(=O)(=O)c3ccc(Cl)cc3)ccc2O[C@@H]1CN(C)Cc1ccc(C(F)(F)F)cc1	none
Cn1cccc1Cc1nnc(SCC(=O)N2CCCCCC2)n1CCc1ccccc1	none
COc1cc(-c2ccc(Nc3ccccc3C(=O)O)c(OC)c2)ccc1Nc1ccccc1C(=O)O	CASP6 VEID inh 40, SIRT5 inh 30 | CASP1 counter inactive
CCOc1ccc(-c2cc(C(=O)N/N=C/c3cccnc3)c3ccccc3n2)cc1	FGF22 binding-1 2.5 | FGF22 binding-2 inactive | TSA no protein inactive
N#Cc1cccc(-c2ccc([C@H]3[C@@H](CO)N[C@@H]3CNC(=O)C3CCCC3)cc2)c1	none (no result: FGF22 binding-1)
CCCCNC(=O)C1c2cc(OC)c(OC)cc2C(=O)N(C)C1c1cccs1 (stereo not given)	FGF22 binding-1 3.6 | FGF22 binding-2 inactive | TSA no protein inactive
COc1ccc(NC(=O)N2CC(=O)N3[C@H](C2)[C@@H](c2ccc(C4=CCCC4)cc2)[C@@H]3CO)cc1	none (no result: FGF22 binding-1)
Oc1ccc(/C=N/N=C/c2ccc(O)c(O)c2)cc1O	CASP6 VEID inh 67.7, FGF22 binding-1 1.5 | FGF22 binding-2 inactive | TSA no protein 10.5µM
O=C(c1cccc(F)c1)N1CC[C@H]2[C@H](CO)Nc3ccc(-c4ccccc4)cc3[C@H]21	none (no result: FGF22 binding-1)
COc1ccc(NS(=O)(=O)c2cc(N=Nc3c(O)[nH]c(=O)[nH]c3=O)ccc2Cl)cc1	FGF22 binding-1 1.4 | FGF22 binding-2 inactive | TSA no protein inactive
O=C(O)C1Nc2c(Cl)cc(Cl)c(Cl)c2C2C=CCC12 (stereo not given)	CASP6 VEID inh 40, SIRT5 inh 22 | CASP1 counter inactive
CC(C)NC(=O)Nc1ccc2c(c1)C(=O)N([C@H](C)CO)C[C@H](C)[C@@H](CN(C)C(=O)NC(C)C)O2	FGF22 binding-1 1.6 | FGF22 binding-2 inactive | TSA no protein inactive
CC(C)OC(=O)N(C)C[C@@H]1OCc2ccccc2-c2ccccc2C(=O)N([C@@H](C)CO)C[C@H]1C	none
Cc1c(NC(=O)c2cc(-c3ccccc3)nc3ccccc23)c(=O)n(-c2ccccc2)n1C	none
CCOc1ccc(N2C(=O)C(CC(=O)Nc3ccc(F)cc3)N(Cc3ccccn3)C2=S)cc1 (stereo not given)	FGF22 binding-1 1.7 (no result: ERAP1 inh) | FGF22 binding-2 inactive | TSA no protein inactive
Cc1c(/C=N\NC(=O)c2cccc(F)c2)cnn1C	FGF22 binding-1 2.0 | FGF22 binding-2 inactive | TSA no protein inactive
C[C@@H]1CN([C@@H](C)CO)C(=O)c2cc(NC(=O)CCC(F)(F)F)ccc2O[C@@H]1CN(C)C(=O)Nc1ccc(C(F)(F)F)cc1	none
COc1ccc(NC(=O)CCCN2C(=O)CN(C)C2=O)c(OC)c1	FGF22 binding-1 15 | TSA no protein inactive
COc1ccc(N2C(=O)C(CC(=O)Nc3ccccc3)N(Cc3ccc4c(c3)OCO4)C2=O)cc1 (stereo not given)	FGF22 binding-1 1.4 | FGF22 binding-2 inactive | TSA no protein inactive
CNC[C@@H]1Oc2cc(C#CCC(C)C)ccc2S(=O)(=O)N([C@@H](C)CO)C[C@H]1C	none
CCOc1ccc(NS(=O)(=O)c2ccc(C(=O)NNC(=O)c3ccccc3O)cc2)cc1	FGF22 binding-1 1.4 | FGF22 binding-2 inactive | TSA no protein inactive
Cc1cccc(-c2ccc([C@H]3[C@@H](CO)N4CCCCN(S(=O)(=O)c5cccc(C)c5)C[C@@H]34)cc2)c1	none
CCCCCN(C(=O)CCC(=O)OCC(=O)c1ccc(C(C)(C)C)cc1)c1c(N)n(CCCC)c(=O)[nH]c1=O	none
COc1cc(C)c2c(c1C=O)Oc1c(c(C)c(O)c3c1C(O)OC3=O)OC2=O (stereo not given)	CASP6 VEID inh 78, FGF22 binding-1 2.1 (no result: ERAP1 inh, SIRT5 inh) | FGF22 binding-2 inactive | TSA no protein inactive | CASP1 counter inactive
C[C@@H]1CN([C@H](C)CO)C(=O)c2cc(NS(=O)(=O)c3cccs3)ccc2O[C@@H](C)CCCCO[C@H]1CN(C)Cc1ccc(C(=O)O)cc1	none
COc1ccc(-n2c(SCC(=O)Nc3cccc(C(=O)O)c3)nnc2-c2ccco2)cc1	none
C[C@H](CO)N1C[C@H](C)[C@H](CN(C)CC2CCCCC2)Oc2c(NC(=O)Nc3ccc4c(c3)OCO4)cccc2C1=O	FGF22 binding-1 1.4 | FGF22 binding-2 inactive | TSA no protein inactive
C[C@@H]1CN([C@@H](C)CO)C(=O)c2cc(NS(=O)(=O)c3ccccc3)ccc2O[C@@H](C)CCCCO[C@@H]1CN(C)C(=O)Nc1ccc2c(c1)OCO2	none
CCCCNC(=O)c1nc(C2CCNCC2)oc1-c1cccc(C(F)(F)F)c1	CASP6 VEID inh 92 (no result: ERAP1 inh) | CASP1 counter inactive
Cc1nc(Oc2ccccc2)c2ccsc2n1	FGF22 binding-1 1.4 | FGF22 binding-2 inactive | TSA no protein inactive
Nc1cc(S(=O)(=O)O)cc([N+](=O)[O-])c1O	CASP6 VEID inh 59, SIRT5 inh 30 | CASP1 counter inactive
CCNC(=O)C[C@@H]1CC[C@H]2[C@H](COc3ccc(NC(=O)Nc4ccc(Cl)cc4)cc3C(=O)N2C)O1	FGF22 binding-1 1.2 | FGF22 binding-2 inactive | FGF22 TSA DP inactive | TSA no protein inactive
C[C@H]1CN([C@@H](C)CO)C(=O)c2cc(C#Cc3ccccc3)cnc2O[C@@H]1CN(C)C(=O)C1CC1	none
O=c1oc2ccccc2c2oc3cc(O)c(O)cc3c12	CASP6 VEID inh 44 (no result: FGF22 binding-1) | CASP1 counter inactive
CCOC(=O)C1CCN(S(=O)(=O)c2ccccc2[N+](=O)[O-])CC1	none
Nc1ccc(Nc2ccccc2)c(S(=O)(=O)O)c1	CASP6 VEID inh 86, SIRT5 inh 55 (no result: FGF22 binding-1) | CASP1 counter inactive
C[C@@H]1CCCCO[C@@H](CN(C)S(=O)(=O)c2ccc(F)cc2)[C@H](C)CN([C@@H](C)CO)C(=O)c2cc(NC(=O)CCCN(C)C)ccc2O1	none
Cc1ccccc1S(=O)(=O)N[C@H]1CC[C@@H](CCn2cc(-c3ccc(F)cc3)nn2)O[C@@H]1CO	none
Cc1ccccc1N1CCN(C(=O)CN2C(=O)c3ccccc3C2=O)CC1	none (no result: FGF22 binding-1, SIRT5 inh)
CC(C)C#Cc1cnc2c(c1)C(=O)N([C@H](C)CO)C[C@@H](C)[C@H](CN(C)C(=O)Nc1cc(F)ccc1F)O2	none
CSc1ccc(CNC(=O)CCn2ccc3cc(S(=O)(=O)N4CCCC4)ccc32)cc1	none
NS(=O)(=O)c1cc(C(=O)NC2CCSc3ccccc32)ccc1Cl (stereo not given)	CASP6 VEID inh 79.9, FGF22 binding-1 1.8, SIRT5 inh 43.4 | FGF22 binding-2 inactive | TSA no protein inactive
CCc1ccc(N2CC(C(=O)OCC(=O)Nc3ccc(C#N)cc3)CC2=O)cc1 (stereo not given)	FGF22 binding-1 1.6 | FGF22 binding-2 inactive | TSA no protein inactive
C[C@@H]1CN([C@H](C)CO)C(=O)c2cccc(NC(=O)C3CCOCC3)c2O[C@@H]1CN(C)C(=O)Nc1ccc2c(c1)OCO2	none (no result: CASP6 VEID inh, ERAP1 inh)
